The structures appear in SMILES notation. Inconclusive results are not listed. A call without a number means that no potency is given here. Active and inactive are the calls of the source. The call rests on the fitted dose curve; in most records, active means well fitted inhibition curve with a large enough effect; inconclusive means small, poorly fitted or top-dose-only effect; inactive means flat fitted curve, though single readings scatter.

The assay relates to CP203. The assay can be described thus: qHTS profiling for inhibitors of Plasmodium falciparum proliferation (AID 504749). Further: nearly all actives have a fitted effect of over 60% in size. The conditions noted are these: P. falciparum in erythrocytes, SYBR Green DNA, 72 h; series mostly up to 28.7 µM. The source says:
NIH National Institute of Allergy and Infectious Diseases [NIAID] NIH Chemical Genomics Center [NCGC] MLPCN Grant: None Assay Provider: Xinzhuan Su, NIAID NCGC Assay Overview: Plasmodium falciparum is a virulent malarial parasite that kills 1-2 million people worldwide each year. Transmitted by mosquitoes, the sporozoite form of the parasite enters the blood stream to infect hepatocytes, where they become merozoites that infect red blood cells (erythrocytes). Within erythrocytes, merozoites begin a […] cycle of growth and division, after which the parasite is released to infect new red blood cells. Gametocytes, which form within erythrocytes as well, circulate in the bloodstream and are ingested by the mosquito, thereby completing the life cycle. To profile malarial isolates for differential chemical responses and to identify inhibitors of malarial growth, an assay that measures P. falciparum growth and replication within erythrocytes was employed. This assay uses a DNA binding fluorescent dye (SYBR Green) to detect parasite DNA following cell lysis. Because mature erythrocytes lack DNA, only Plasmodium-derived DNA is detected.
NCGC Assay Protocol Summary: The SYBR Green viability assay was adapted from a method described previously (Plouffe et al., 2008). For screening 3 ul culture medium was dispensed into 1536 well black clear bottom plates (Aurora Biotechnologies) using a Multidrop Combi (Thermo Fisher Scientific Inc.), 23 nL compounds in DMSO were added by a pin tool (Kalypsys), and 5 ul of erythrocytes infected with P. falciparum (0.3% parasitemia, 2.5% hematocrit final concentration) were added. The plates were incubated at 37 C in a humidified incubator in 5% CO2 for 72 h, and 2 ul lysis buffer (20 mM Tris HCl, 10 mM EDTA, 0.16% saponin, 1.6% triton X, 10X SYBR Green I supplied as 10,000X […] by Invitrogen) was added to each well. The plates were mixed for 25 sec with gentle shaking and incubated overnight at room temperature in the dark. The following morning, fluorescence intensity at 485(14) nm excitation and 535(25) nm emission wavelengths was measured on an EnVision (Perkin Elmer) plate reader. Plate reads were normalized relative to the control inhibitor (0.29 uM artemisinin) and vehicle (DMSO) wells present on each plate and then corrected by an algorithm using vehicle-only control plates at the beginning and end of the compound plate stack.
(In qHTS, concentration-response curves come from the screen itself.)
On to `Cc1ccc(S(=O)(=O)NC(=O)NC2CCCCCCC2)cc1`, for which the Potency result is “inactive”.

In the case of `CCCCCC(N)=O`, the Potency entry is “inactive”.

Consider `Cc1cc(-n2nc3ccc(Cl)cc3n2)c(O)c(C(C)(C)C)c1`, for which the Potency result was “inactive”.

For the molecule `COc1ccccc1OC(=O)Oc1ccccc1OC`, the Potency result was “inactive”.

For the molecule `NC(=O)CCCCC1CCSS1` (stereo not given), the Potency result is “inactive”.

Turning to `CC[N+](CC)(CC(=O)Nc1c(C)cccc1C)Cc1ccccc1`, the Potency entry was “inactive”.

Turning to `CCN(CC)C(=O)c1cccc(C)c1`, the Potency entry was “inactive”.

Consider `CC(O)CCCCn1c(=O)c2c(ncn2C)n(C)c1=O` (stereo not given), for which the Potency result is “inactive”.

Take `O=C(O)Cc1cn(-c2ccccc2)nc1-c1ccc(Cl)cc1`: the Potency result was “inactive”.

As to `CCCCCC(C)N` (stereo not given), the Potency entry was “inactive”.

For the molecule `CNc1c2c(nn1C)CCCC2`, the Potency result is “inactive”.

In the case of `COc1nccnc1NS(=O)(=O)c1ccc(N)cc1`, the Potency result is “inactive”.

Take `CC(C)c1cc2c(cc1S(=O)(=O)O)[C@@]1(C)CCC[C@@](C)(C(=O)O)[C@@H]1CC2`: the Potency result is “inactive”.

For the molecule `O=C(O)CCCc1ccccc1`, the Potency result is “inactive”.

For `CC(=O)NS(=O)(=O)c1ccc(N)cc1`, the Potency result was “inactive”.

In the case of `CCN(CC)CCOC(=O)C(c1ccccc1)c1ccccc1`, the Potency result was “inactive”.

For `CC(N)CCCC(C)(C)O` (stereo not given), the Potency entry was “inactive”.

In the case of `CCN(CC)S(=O)(=O)c1ccc(C(=O)O)cc1`, the Potency entry is “inactive”.

On to `CC(=O)OC[C@H]1O[C@@](COC(C)=O)(O[C@H]2O[C@H](COC(C)=O)[C@@H](OC(C)=O)[C@H](OC(C)=O)[C@H]2OC(C)=O)[C@@H](OC(C)=O)[C@@H]1OC(C)=O`, for which the Potency result was “inactive”.

In the case of `CCc1nnc(NS(=O)(=O)c2ccc(N)cc2)s1`, the Potency result was “inactive”.

On to `COc1ccc(Cc2cnc(N)nc2N)cc1OC`, for which the Potency result is “inactive”.

As to `CCOC(N)=O`, the Potency entry is “inactive”.

Consider `OCC(O)CS` (stereo not given), for which the Potency entry is “inactive”.

On to `O=C(O)c1ccc[n+]([O-])c1`, for which the Potency result was “inactive”.

On to `C[C@@H]1CCC[C@H](C)N1`, for which the Potency entry is “inactive”.

For `Nc1ccc(C(=O)Oc2ccccc2)c(O)c1`, the Potency entry is “inactive”.

With `CC1CCc2cc(F)cc3c(=O)c(C(=O)O)cn1c23` (stereo not given), the Potency result is “inactive”.

Consider `C[C@@H]1O[C@@H](OC[C@H]2O[C@@H](Oc3c(-c4ccc(O)c(O)c4)oc4cc(O)cc(O)c4c3=O)[C@H](O)[C@@H](O)[C@@H]2O)[C@H](O)[C@H](O)[C@H]1O`, for which the Potency entry is “inactive”.

As to `NS(=O)(=O)c1ccc(NC(=O)CCC(=O)O)cc1`, the Potency entry was “inactive”.

`O=C(OOC(=O)c1ccccc1)c1ccccc1`: the Potency entry is “inactive”.

Turning to `CCCCOC(=O)c1ccc(N)cc1`, the Potency result is “inactive”.

Regarding `Cc1c(NC(=O)c2cccnc2)c(=O)n(-c2ccccc2)n1C`, the Potency result is “inactive”.

As to `C=CCSCC1Nc2cc(Cl)c(S(N)(=O)=O)cc2S(=O)(=O)N1` (stereo not given), the Potency entry is “inactive”.

On to `CCCCCCCCCCCCCCCCCCO`, for which the Potency entry is “inactive”.

Turning to `Cc1cc(C)c(NC(=O)CN(CC(=O)O)CC(=O)O)c(C)c1Br`, the Potency result was “inactive”.

With `NC(N)=NS(=O)(=O)c1ccc(N)cc1`, the Potency entry was “inactive”.

Regarding `CCN(CC)CC1CCCCN1CC(=O)N1c2ccccc2C(=O)Nc2cccnc21` (stereo not given), the Potency result was “inactive”.

Consider `Cc1ccccc1N=Nc1ccc(N=Nc2c(O)ccc3ccccc23)c(C)c1`, for which the Potency entry is “inactive”.

For the molecule `O=C(CN1CCNCC1)NC1CCCCC1`, the Potency entry was “inactive”.

With `O=C(O)c1ccc(OCCCOc2ccc(C(=O)O)cc2)cc1`, the Potency result is “inactive”.

Source of the values: PubChem BioAssay (NCATS).
